# This is one part of a sample in which hits are shown more often than they occur.
# Pf Dd2 inh = blocks in vitro growth of P. falciparum Dd2; P. falciparum Dd2 growth, SYBR Green, 72 h; Potency, µM (top dose mostly 28.9 µM), for inactives: at the top dose activity, negative = inhibition, hits mostly inhibitors; hit rate 4.3% among 120,000; AID 1347417; active = well fitted inhibition curve with a large enough effect;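 also: plate controls were DMSO vehicle for no effect and reference drug for full effect; nearly all actives have a fitted effect of over 65% in size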
#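 Infected erythrocytes (Dd2, 0.3% parasitemia, 2.5% hematocrit final) are added to compound in RPMI-1640/Albumax II medium, grown 72 h at 37C in low oxygen, then lysed with saponin/Triton-X containing SYBR Green and read by fluorescence.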
# * = called active by the depositor; i = inactive; [ ] = remark or other dose. Potency is read from the fitted curve at half-maximal effect.
SMILES,Pf Dd2 inh
Cn1c(CNC(=O)CC[C@H]2NC(=O)c3ccccc3NC2=O)nc2ccccc21,-3%
COCCC(=O)NC[C@@H]1C=C(C)[C@H](CC(=O)N(C)Cc2cccnc2)C[C@H]1C(C)C,3%[44.1 µM]
N#Cc1cccc(CN2Cc3[nH]cnc3C[C@H]2c2nc(-c3cccc([N+](=O)[O-])c3)no2)c1,13µM*
CNC(C)c1c(F)cccc1F (configuration not stated),2%[44.1 µM]
Cc1ccccc1NC(=O)c1c(NC(=O)c2ccccc2)sc2c1CCC2,4%
O=C(NC[C@H]1OC[C@@H](NC2CCOCC2)[C@@H]1O)C1CC1,15%[44.1 µM]
Cc1nc(C)c(C(=O)N2CCC(CC(=O)N(C)Cc3ccccc3)C2)s1 (configuration not stated),i
Cc1ccc(S(=O)(=O)Nc2nc3n(n2)C(c2ccccc2Cl)C=C(c2ccccc2)N3)cc1 (configuration not stated),-2%
N#Cc1ccc(CN2C[C@@H](CO)[C@H](NC(=O)c3ccccc3)C2)cc1,-23%
CC(C)(C)OC(=O)N1CCC(c2c(C(=O)N3CCN(c4ccccc4F)CC3)cnn2C(C)(C)C)CC1,10µM*
O=C(NC1CCCCC1)N[C@H]1CCN2C(=O)c3cc(-c4ccccc4)ccc3NC(=O)[C@H]12,8%[44.1 µM]
COc1ccc(-n2c(C)nnc2SCc2nc(-c3ccc(OC)c(OC)c3)no2)cc1,-3%
CCOc1ccccc1CNCCSc1nnnn1C,i
CC1=C(C(N)=O)C(c2ccccc2F)n2nc(-c3ccc(Cl)cc3)nc2N1 (configuration not stated),-13%
O=C(NCc1cccnc1)C1=NOC2CN(C(=O)Nc3cccnc3)CC12 (configuration not stated),13%
COc1ccc(-c2nnc(C[C@@H]3C[C@@H](C(C)C)[C@H](CN4CCN(CCO)CC4)C=C3C)o2)cc1,-33%
CCNc1cc(N2CCC(CCC(=O)N(CC)CC)CC2)ncn1,-1%
CCOc1ccc(Nc2nc(C)c(NC(=O)c3ccc(C)cc3)c(Nc3ccc(OCC)cc3)n2)cc1,-12%
Cc1cnc(CC2CCCN(C(=O)CCc3c[nH]c4ccccc34)C2)n1C(C)C (configuration not stated),4.5µM*
COc1ccc(NC2CCCN(C(=O)CCCS(N)(=O)=O)C2)cc1 (configuration not stated),-4%
O=C1CC(c2ccccc2)N(C(=O)C2CC2)CCCN(C(=O)c2cccs2)CCN1 (configuration not stated),-18%
CCn1c(C(=O)OC)c(NC(=O)C2CCOC2)c2cc(NC(C)Cc3ccccc3OC)cnc21 (configuration not stated),i
O=C(Nc1cccc(Cl)c1)C1CCc2sc(C(=O)N3CCCC3)cc2C1 (configuration not stated),i
Cc1cn2nc(C(=O)N3CCC(NC(=O)c4c(F)cccc4F)CC3)cc2c(=O)[nH]1,-26%
CCC(=O)N1CC(C(=O)N2CCN(c3ccccn3)CC2)C2(CCOCC2)C1 (configuration not stated),-10%
SMILES,Pf Dd2 inh
Cc1cccc(OCC(O)Cn2c(=N)n(CCN3CCCCC3)c3ccccc32)c1 (configuration not stated),10µM*
Cc1noc(C)c1-c1cc2c(cc(-c3ccccc3)n2C)c(-c2cnn(C)c2)n1,-26%[44.1 µM]
CNC(=O)c1ccc2c(c1)n(Cc1ccc(OC)cc1)c(=O)c1ccnn12,-20%
COc1ccc(Cn2c(C3CCN(C(=O)Cc4cccc(C)c4)CC3)n[nH]c2=O)cc1,-4%
N#C/C(=C/c1cn(Cc2ccccc2Cl)c2ccccc12)C(=O)Nc1cccc(Cl)c1,i
N#Cc1cccc(CN2CC(COc3ccccc3)C3(C2)CN(c2ccccc2)C3)c1 (configuration not stated),-18%[44.1 µM]
Cc1ccc(Cn2cc(-c3ccncc3)cc2C(=O)N2CCN(C)CC2)cc1,6.3µM*
O=[N+]([O-])c1ccccc1CN1C[C@H](O)C[C@H]1c1nc(-c2ccncc2)no1,-28%[44.1 µM]
O=C(c1ccc(C(F)(F)F)cc1)N1CCN2C(=O)N(C3CCCCC3)C[C@H]2C1,-17%[44.1 µM]
CN1C(=O)c2ccccc2CC12CCCN(C(=O)c1ccc(Cl)cc1)C2 (configuration not stated),-9%
CN1CCN(Cc2nc(C3(O)CCN(CC4CCCCC4)CC3)cs2)CC1,10µM*
Cc1c(C(=O)NC2CC(c3nnc(CO)n3C3CC3)C2)n(C)c2c(C)cccc12 (configuration not stated),i
Cc1ccccc1S(=O)(=O)N1CCCC(CCC(=O)NC2CC2)C1 (configuration not stated),-10%
Cc1cn2nc(C(=O)NCc3ccccn3)cc2c(N2CCCC2)n1,-8%
CC(C)(C)C(=O)Nc1cccc(-c2cn3cccnc3n2)c1,-6%
O=C(Nc1ccc2c(c1)OCO2)C1CCCN(c2cnn(Cc3ccccc3)c(=O)c2)C1 (configuration not stated),10µM*
CC(C)c1nc(N2CCCCCC2)ncc1C(=O)O,13%
COCCN1C(=O)c2ccccc2C(C(=O)Nc2nc3c(s2)CCC3)C12CCCC2 (configuration not stated),13µM*
CCN(CC)CCNC(=O)c1ccc2c(c1)N(S(C)(=O)=O)CC2,24%
O=C(Nc1cccc(Cl)c1)C1=NO[C@@H]2CN(c3ccccn3)C[C@H]12,-23%[44.1 µM]
O=C(Nc1cccc(-c2nnc3n2CCCC3)c1)c1ccccc1Cl,5.6µM*
Cc1ccc(Cl)cc1-n1ncc2c(NCCCc3ccccc3)ncnc21,20%
COc1ccc(Cl)cc1NC(=O)c1cc2nc(-c3ccc(C)cc3)cc(C(F)(F)F)n2n1,19%
Cn1nccc1CN1CCn2c(nnc2C2CCCNC2)C1 (configuration not stated),-6%[44.1 µM]

# Bioassay records as filed in PubChem BioAssay.
